Reference: ChEMBL document CHEMBL4513216, “Probing the Open Global Health Chemical Diversity Library for Multistage-Active Starting Points for Next-Generation Antimalarials” (ACS Infect Dis, 2020)
Out of some 68,000 compounds screened, about 2,700 (4%) showed an effect of 50% or more. For the sample, strong results were picked, then their nearest neighbours and some compounds at random.

Tested on: Plasmodium berghei
Experiment: Screen against P. berghei liver stage (PbLuc), transformed with Luciferase, at 2uM
Assay type: functional, HepG2
Conditions: tested at 2 uM

SMILES	INHIBITION
O=C1CC(c2ccccc2)C2(CCN(Cc3ccncc3)CC2)N1 (stereo unspecified)	54.07%
N#Cc1ccc(C(=O)N2CCC3(CC2)C(=O)Nc2ccccc23)cn1	24.88%
Cc1nn2cnnc2c(C)c1CCC(=O)Nc1nc2c(s1)CCC2	-4.37%
Cc1cnn(CCNCC(O)COc2ccc(Cl)cc2Cl)c1 (stereo unspecified)	23.94%
COCc1cc(N(C)CCC(O)c2ccccc2)n2nccc2n1 (stereo unspecified)	45.87%
Cc1cc(C)c2cc(CNC3CCCCC3)c3nn(C)c(=O)n3c2c1	14.26%
O=C(CCOCC(F)(F)F)N1CCCC(n2ccnc2)C1 (stereo unspecified)	2.21%
O=C(O)c1ccccc1-n1cnc(CN2CCc3ccccc3C2)c1	51.03%
COc1ccccc1CN1CC[C@H]2C[C@H](C(=O)N3CCCC3)O[C@H]2C1	15.89%
CC(C)(C)c1nnc(CN2CCOC(Cn3cncn3)C2)o1 (stereo unspecified)	62.13%
Cc1cc(C)n(CC(C)NC(=O)C2(c3ccccc3F)CC2)n1 (stereo unspecified)	-45.89%
Cc1cnc(C(=O)N2CCC3(CC2)CC(c2ccccc2)C(=O)N3)cn1 (stereo unspecified)	-6.21%
Cc1nc(C)n(C2CCCN(C(=O)c3cscn3)C2)n1 (stereo unspecified)	-13.94%
CCn1cnnc1CNC(=O)N(C)Cc1cccc(OC(F)F)c1	64.16%
CCS(=O)(=O)N1C[C@H](c2nc(C)no2)C[C@H]2OCC[C@H]21	63.23%
Cc1nc(CNCC2CNc3ccnn3C2)cs1 (stereo unspecified)	0.05%
OCCn1nccc1C1CCN(CCOc2cccc(F)c2)CC1	53.98%
CCS(=O)(=O)N1CCC2(CCN(Cc3ccc(C)o3)C2)C1 (stereo unspecified)	9.53%
O=C1CO[C@@H]2CN(S(=O)(=O)c3ccccc3)C[C@H]2N1CC1CC1	-30.12%
Cc1ccccc1-c1noc(CNc2ccc(F)cc2OCCO)n1	20.77%
CCn1cncc1CN(Cc1ccc(OC)cc1OC)CC1CCCO1 (stereo unspecified)	33.64%
c1ccc(OC2CCCC2)c(CNC2CCc3ncnn3C2)c1 (stereo unspecified)	-12.48%

SMILES	INHIBITION
O=C(Nc1ccc2c(c1)OC1(CCCCC1)O2)c1ccc(=O)[nH]n1	-5.9%
COCCN(C)C(=O)c1ccc2onc(-c3coc(C)n3)c2c1	32.04%
CNC(=O)COc1ccc(CNCc2c(C)nn(C)c2N(C)C)cc1	-5.7%
CCN1CCN(C)C(=O)C12CCN(Cc1ccsc1)CC2	39.18%
COCCNc1nc2c(c(NCc3ccncc3)n1)CCNCC2	-21.16%
CNC(=O)NC(=O)CN1CCN(CC(F)(F)F)CC1(C)C	21.03%
CCS(=O)(=O)N1CCC2(CN(c3cc(OC)ncn3)C2)C1	35.37%
Cc1cc(C(=O)NCCN2CCCCCC2)nn1C(C)(C)C	-5.98%
CC(C)CCN1CCCC12Cc1ccccc1CNC2=O (stereo unspecified)	-6.64%
CS(=O)(=O)NCc1cnc2n1CCN(Cc1ccoc1)CC2	50.17%
CC(C)(C)NS(=O)(=O)c1cc(NC(=O)C2CC2)ccc1F	62.51%
O=C1COC2(CCN(CC3CC3)CC2)CN1c1cncnc1	-59.44%
COc1c(CNCc2ccc(C(=O)N(C)C(C)C)cc2)c(C)nn1C	4.55%
Cn1cc(CN2CCC3(CCN(c4cnn(C)c4)C3=O)C2)cn1 (stereo unspecified)	13.61%
CCNc1ncc(C)c(-c2cnn(C)c2)n1	8.26%
CNS(=O)(=O)CCCN1CCCN(Cc2ccccc2)CC1C (stereo unspecified)	32.03%
Cc1cc(C)n(CC(=O)N2C[C@H]3CC[C@@H](C2)N(CC2CCC2)C3)c(=O)n1	41.07%
CCn1ncc(C(=O)NCc2ccc(C)c(OC)c2)c1C(F)(F)F	55.52%
CC(C)NCC1(O)CCCN(CCC2CCCCC2)C1=O (stereo unspecified)	25.35%
Cc1nc(CN(Cc2ccccc2F)C2CCC2)no1	-3.11%
Cc1cc(C)c(CNC(=O)C2COc3ccccc3C2)c(=O)[nH]1 (stereo unspecified)	-68.78%
COc1ccccc1S(=O)(=O)N1CCN(C)[C@@H]2CS(=O)(=O)C[C@@H]21	40.88%

SMILES	INHIBITION
CCn1nc(C(=O)N2CCNCC2C(=O)Nc2ccc(C)nc2)cc1C (stereo unspecified)	3.82%
CCc1cnc(N2CCCOC(CN3CCCC3)C2)nc1 (stereo unspecified)	-30.18%
Cc1ccc(C(=O)NC2CCN(C(=O)Nc3ccccn3)CC2)o1	20.11%
Cc1ccc(C(CNCc2cccn2C)N2CCOCC2)s1 (stereo unspecified)	-24.42%
COc1cc(N2C[C@H]3CCC[C@@H](CN4CCOCC4)[C@H]3C2)ncn1	36.75%
CCn1cc(-n2cc3nc(N4CCOCC4)[nH]cc-3c2=O)cn1	37.89%
N#CCCN(C(=O)CCc1cccnc1)c1ccc2c(c1)OCCO2	33.26%
Cc1cc(F)ccc1NC(=O)NCC(C)N1CCOCC1 (stereo unspecified)	48.59%
CC(=O)N1CCC(C(=O)NCCN2CCCCC2)CC1	18.97%
O=C(c1cnccn1)N1C[C@@H]2CN(Cc3cccnc3)CCO[C@@H]2C1	0.54%
CCOc1cc(C)nc(N2CCN(C(=O)c3cn[nH]c3CC)CC2)n1	38.76%
CN(Cc1ccc(F)cc1)CC1(O)CCN(C(=O)c2cccs2)C1 (stereo unspecified)	-27.04%
COCc1ccccc1C(=O)N1CCCC(n2nc(C)cc2C)C1 (stereo unspecified)	21.91%
CN(C)C(=O)CNC(=O)c1cc2ccccc2nc1N1CCCC1	8.74%
Cc1nc(C)c(CC(=O)N2C[C@@H](C(=O)O)[C@H](c3ccccc3C)C2)s1	-57.67%
Cc1cc(C(=O)NCc2c(C)nn(C)c2C)nc(N2CCCC2)n1	-70.38%
CCn1cnnc1C1CCN(C(=O)Cc2ccc(OC)c(F)c2)CC1	77.01%
Cc1nccn1CC1CCCN1S(=O)(=O)Cc1ccc(F)cc1 (stereo unspecified)	-88.61%
Cc1c(C(=O)O)nnn1-c1cccc2cccnc12	-58.01%
Cc1ccc([C@@H]2CN(C(=O)c3cc[nH]c3)C[C@H]2NC(=O)C2CC2)cc1	-12.67%
COc1cccc(CN(C)CCCn2cnc3c(N)ncnc32)c1	-51.87%
COc1ccc(OC)c(C2CCN(C(=O)C3CCC(O)CC3)C2)c1 (stereo unspecified)	55.36%

SMILES	INHIBITION
O=C(c1ccc2[nH]ccc2c1)N1CC[C@@H]2CN(CC3CC3)CCO[C@@H]2C1	12.83%
Cc1cnn(CC(C)NCc2ccc(OCc3cccnc3)cc2)c1 (stereo unspecified)	16.18%
CCCN(CC(=O)OC)C(=O)c1sc(C)nc1C	-1.29%
Cn1c(N)nnc1SCc1ccc(Cl)cc1Br	45.82%
Cc1nn(C)cc1CN1C[C@H]2CC[C@@H](C1)N(Cc1c(C)noc1C)C2=O	35.46%
COc1c(C2CCCN2Cc2noc(C(C)C)n2)c(C)nn1C (stereo unspecified)	59.93%
Cc1nc(CO[C@@H]2CN(Cc3ccc(F)cc3)[C@@H]3COC[C@@H]32)cs1	-17.76%
CCc1nc(CN2CCCC2c2c(C)nn(C)c2OC)no1 (stereo unspecified)	23.94%
CCCc1nnc(N2CC[C@](C)(O)[C@H](C)C2)s1	40.28%
O=C(NCc1cccnc1)C1CN(c2cnc3ccccc3n2)CCN1 (stereo unspecified)	-6.53%
Cn1nc(Br)c2c(NCCS(N)(=O)=O)ncnc21	20.21%
O=C(c1cccnc1)N1CCC2(CCN(C(=O)c3ccco3)CC2)C1	14.52%
O=C(c1cnnn1-c1ccccc1)N1CCCC(c2ccn[nH]2)C1 (stereo unspecified)	-44.17%
CCc1ocnc1C(=O)Nc1ccc2ccn(CCN(C)C)c2c1	53.19%
O=C(Cc1cccs1)N1CCC2(CCCN(CC3CCOCC3)C2)C1 (stereo unspecified)	54.62%
COc1nc2c(cc1C(=O)N1CCCOC(CN3CCCC3)C1)CCC2 (stereo unspecified)	-8.45%
Cc1noc(C)c1CCC(=O)Nc1ccn(C)n1	-7.68%
O=c1ccc2c(n1CCN1CCCC1)CCN(Cc1ccoc1)CC2	-1.79%
Cc1ccc(-c2cc(CNC(=O)NC3CCCCNC3=O)on2)cc1 (stereo unspecified)	55.7%
O=C(c1cnc(OCC(F)(F)F)c(Cl)c1)N1CCc2ccc(O)cc2C1	64.2%
Cc1nn(C)c2nc(NC(C)c3nnn[nH]3)sc12 (stereo unspecified)	-16.31%
O=S1(=O)c2cccnc2OC(COc2ccccc2)CN1CC1CC1 (stereo unspecified)	22.01%

SMILES	INHIBITION
CC(C)[C@@H]1CN(CC(=O)NCc2ccco2)C[C@H]1NS(=O)(=O)N(C)C	-30.53%
Cc1nn(C)c(C)c1CN(C)C(C(=O)O)c1ccc(F)cc1F (stereo unspecified)	13.99%
Cn1c(C(F)(F)F)nn(CCNC(=O)Nc2ccccc2F)c1=O	37.87%
Cc1cc(C)c(CNC(=O)Cc2ccc3c(c2)CCCC3)c(=O)[nH]1	4.18%
CCN(Cc1noc(C)n1)C(=O)CC1C(=O)NCCN1CC(C)(C)C (stereo unspecified)	55.84%
COc1cccc(CCC2CCCN(C(=O)c3ccc(OC)o3)C2)c1 (stereo unspecified)	38.67%
Cc1ccc(N(CC(=O)c2ccc(Br)cc2)C2=NCCCCC2)cc1	-13.56%
Cc1nnc2n1CCN(CCOc1cccc(C#N)c1)C2	33.82%
CC1=CCN(S(=O)(=O)c2cccc(C(=O)N3CCCN(C)CC3)c2)CC1	23.17%
O=C(NC1CCCN(c2ncccn2)C1)c1ccoc1 (stereo unspecified)	36.98%
Cc1nc(CCNC(=O)NCC(c2ccco2)N(C)C)cs1 (stereo unspecified)	34.73%
CCN(Cc1ccc2c(c1)OCCO2)S(=O)(=O)N(C)C(C)C	63.95%
O=C(c1cscn1)N1CCCC2(CCN2Cc2cccc(F)c2)C1 (stereo unspecified)	37.33%
O=c1[nH]c2cc3c(cc2cc1CN1CCCC1c1ccccn1)OCO3 (stereo unspecified)	-8.01%
COC1COC2(CCN(Cc3cccc(Cl)c3)CC2)C1 (stereo unspecified)	23.81%
CN(C)C[C@@H]1CN(C2CCN(c3ccc(Cl)cc3)CC2)C[C@@H]1CO	63.46%
O=c1ccc2c(n1Cc1cccnc1)CCN(Cc1ccoc1)CC2	0.13%
CN1CCN(Cc2cn3c(n2)CN(Cc2cccnc2)CC3)CC1	-59.73%
